29 molecules from PubChem BioAssay AID778 (Sanford-Burnham Center for Chemical Genomics, 2007) can be followed below.

The whole screen tested about 96,000 compounds, of which about 20,000 (21%) were called active. Not all results are given here. Unmarked numbers belong to inactive results.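 The calls were made as follows: active = CYP2C19 inhibition above a set limit at 5 µM in the primary screen (cut at about 50% in these data); inactive = the rest.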

The target in the assay is Cytochrome P450 2C19 (Homo sapiens) (UniProt P33261). The assay can be described thus: blockers of cytochrome P450 2C19 activity – biochemical, luminescence, ADME assay, primary screen (AID 778).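 Also: plate controls were negative control wells for no effect and 2.5 mM tranylcypromine positive control for full effect.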 Particulars: CYP2C19 Supersomes, luciferin-H EGE luminescence, 30 min; at 5 µM; active compounds read high.
Cytochrome P450 2C19 (Homo sapiens), sequence (P33261 whole entry, looked up): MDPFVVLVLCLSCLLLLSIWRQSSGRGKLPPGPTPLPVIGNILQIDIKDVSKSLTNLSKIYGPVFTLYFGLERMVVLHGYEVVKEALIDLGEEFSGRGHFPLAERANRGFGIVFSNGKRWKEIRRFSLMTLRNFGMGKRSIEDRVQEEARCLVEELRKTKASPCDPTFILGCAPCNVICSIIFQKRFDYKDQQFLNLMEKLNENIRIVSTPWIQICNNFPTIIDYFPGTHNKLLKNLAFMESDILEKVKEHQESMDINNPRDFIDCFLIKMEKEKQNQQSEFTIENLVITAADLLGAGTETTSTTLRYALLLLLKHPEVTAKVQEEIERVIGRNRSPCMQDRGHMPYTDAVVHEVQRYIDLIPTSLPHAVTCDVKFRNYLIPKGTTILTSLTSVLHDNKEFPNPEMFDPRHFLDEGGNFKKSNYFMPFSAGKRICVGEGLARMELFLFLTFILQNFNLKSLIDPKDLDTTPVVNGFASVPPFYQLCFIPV
The inhibition is the change of the read-out against control, counted positive when it falls. Regarding `Cc1ccc(S(=O)(=O)NCc2cn3ccsc3n2)c(C)c1`, the inhibition is 11.3%. For `COc1ccc(N2CCN(C(=O)CSc3ncnc4c3cnn4-c3ccc(OC)cc3)CC2)cc1`, the inhibition was 5.1%. Turning to `COc1cc(-c2nc(-c3ccncc3)no2)cc(OC)c1OC`, the inhibition is 83.6% (active). For `CCN(CC)S(=O)(=O)c1ccc(N2CCOCC2)c(C(=O)O)c1`, the inhibition is 9.1%. Consider `N/C(=N\OC(=O)Nc1ccc(Cl)c(Cl)c1)c1ncc(C(F)(F)F)cc1Cl`, for which the inhibition was -13.4%.

For `Cc1ccc(S(=O)(=O)n2cnc3ccccc32)c(C)c1`, the inhibition is 4.5%.

For `CCc1nnc(NC(=O)c2cccs2)s1`, the inhibition was 14.6%. Consider `CCOC(=O)c1cc(C)sc1NC(=O)C1CCC1`, for which the inhibition is 54.6% (active). On to `CN1CCN(Cc2nc3c(c(=O)n(C)c(=O)n3C)n2Cc2cccc3ccccc23)CC1`, for which the inhibition was -17.1%. Consider `CCC(=O)Nc1sc(C(=O)N2CCCCC2)c(C)c1C#N`, for which the inhibition was 19.7%. Under `O=S(=O)(N1CCCCC1)N1CCNCC1` stands -28.7%. `Nc1ccc(Oc2ccc(Cl)cc2)cc1`: the inhibition was 85.1% (active).

In the case of `CCCCNC(=O)C1CCCNC1=O` (centres undefined), the inhibition is -19%. For `CCOc1cc(-c2cc(-c3ccc(OC)cc3)nc(N)c2C#N)ccc1O`, the inhibition is 19.9%. Under `Cc1ccc(Cn2ccc(NC(=O)c3cc(C(C)C)on3)n2)cc1` stands 97.2% (active); under `CN1CCN(c2nc3c(c(=O)[nH]c(=O)n3C)n2Cc2cccc3ccccc23)CC1`, 1.2%; under `O=C1CN(c2nc(-c3ccccc3)c3cc(Br)ccc3n2)c2ccccc2N1`, -14.1%. The value for `Cc1ccccc1N1CC(c2nc3ccccc3[nH]2)CC1=O` (centres undefined) was 81.9% (active); that for `Brc1ccc(OCCn2ccnc2)cc1` was 91.7% (active).

On to `CSc1ccccc1-c1nnc(-c2ccc(Cl)cc2)o1`, for which the inhibition was -15.2%.

For `C=CCSc1nc(Cc2ccc(Cl)cc2)nc2ccccc12`, the inhibition was 0%. For the molecule `CC1CCN(C(=O)CN(c2ccc(Oc3ccccc3)cc2)S(C)(=O)=O)CC1`, the inhibition was 28.4%. Turning to `CC1Cc2ccccc2N1C(=O)CSc1nnc(-c2ccc(S(=O)(=O)N3CCCCC3)cc2)o1` (centres undefined), the inhibition is 12.5%. As for `CC(C)(C)c1ccc(OC2=CS(=O)(=O)c3ccccc32)cc1`, the inhibition was 65.2% (active).

For `Cc1ccc(S(=O)(=O)/N=C(\CN2CCOCC2)N2CCOCC2)cc1`, the inhibition was -1.3%.

For the molecule `CCCCN=C1N/C(=C\c2ccco2)C(=O)N1c1ccccc1`, the inhibition was 0.7%.

For the molecule `COc1ccc(-c2nnc(SCC(=O)c3ccco3)n2-c2ccccc2)cc1`, the inhibition is -13.8%. Take `CCN1CCN(C(=O)c2cc3cc4ccc(OC)cc4nc3s2)CC1`: the inhibition is -9.4%. For the molecule `CC(C)CCSc1ncnc2c1oc1nc3c(cc12)COC(C)(C)C3`, the inhibition is -1.7%.
